The list is not random: actives were taken first. Their share in the collection is about 4.1%.
Casp6 inh: blocks human caspase-6 cleavage activity; AID 686996; P55212; hit rate 0.53% among 350,000; purified caspase-6, Z-VEID-R110 cleavage fluorescence; inhibition, % at 12.5 µM;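 active means mean inhibition across replicates at least about 35%, with every replicate also reaching that limit, limit read from the data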
Target sequence (P55212 24-179 limits assumed): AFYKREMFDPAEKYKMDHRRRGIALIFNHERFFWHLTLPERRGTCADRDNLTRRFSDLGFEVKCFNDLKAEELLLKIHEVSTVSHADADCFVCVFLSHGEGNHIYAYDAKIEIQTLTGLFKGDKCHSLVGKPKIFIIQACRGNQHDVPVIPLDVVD
Target sequence (P55212 194-293 limits assumed): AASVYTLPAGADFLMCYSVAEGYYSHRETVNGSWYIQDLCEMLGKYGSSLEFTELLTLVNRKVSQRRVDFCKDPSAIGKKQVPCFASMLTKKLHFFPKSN
HIV Env fusion: HIV envelope-mediated fusion inhibition; hit rate 1.1% among 360,000; inhibition, % at 12.3 µM; HeLa-JRFL Env/CEM21 cell fusion, luciferase; AID 651610;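 active means mean replicate inhibition score of at least 50 and every replicate individually at or above 50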
NSD2 inh: blocks human histone methyltransferase NSD2; hit rate 0.54% among 310,000; inhibition, % at 12.5 µM; O96028; AID 743445; NSD2 peptide methylation, AlphaScreen, 120 min; in the data active means inhibition above about 50%
ALR inh: human ALR oxidase inhibition via reduced H2O2; P55789; purified ALR, DTT oxidation, H2O2 HRP-luminol luminescence; inhibition, % (concentration not given with the values); hit rate 3.8% among 290,000;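 active means mean replicate inhibition above about 79%, with every replicate also reaching it, limit read from the data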
PglD DTNB: blocks C. jejuni PglD acetyltransferase activity | purified PglD enzyme, DTNB colorimetric CoA detection | inhibition, % at 12.5 µM | hit rate 0.098% among 360,000; in the data active means inhibition above about 16%, passing the limit was not always enough
CFTR F508del cor: CFTR F508del correction in bronchial cells; activity (quench increase), % at 7.58 µM; hit rate 0.36% among 350,000; AID 720511; CFBE cells, YFP halide quenching; stimulated with forskolin plus potentiator P3; % fluorescence drop versus neutral controls;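 active means mean added fluorescence quench of at least 8% versus neutral control, with both replicates also reaching 8%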;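 further: cells transiently co-express mutant CFTR-F508del with the halide-sensitive YFP; corrector assay measuring rescue of mutant channel to the surface after 24 h compound exposure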
AlphaScreen art: interferes with AlphaScreen signal, flagging NSD2 false positives. hit rate 9.4% among 1,500. shares compounds with NSD2 inh. AC35, µM (series often up to 10 µM). AlphaScreen artifact counterscreen, preloaded methylated H4 peptide; call rule not given here
Numbers stand for hits; 0 = inactive; ? = inconclusive; - = no result shown.

SMILES	Casp6 inh	HIV Env fusion	NSD2 inh	ALR inh	PglD DTNB	CFTR F508del cor	AlphaScreen art
CN(C)/C=C1\C=C2C(=O)c3ccccc3N2C1=O	0	0	144	0	-	32	0
O=C(COC(=O)c1ccccc1F)NC1CC1	0	-	52	0	0	0	0
Cc1c(OCC(=O)NC(Cc2ccc(Cl)cc2)C(=O)O)ccc2c3c(c(=O)oc12)CCC3 (stereo unspecified)	0	-	-	0	0	0	-
C=CCn1c(SCc2ccc(C#N)cc2)nnc1-c1ccc(C)cc1	-	0	61	0	0	-	0
COc1ccc(/C=N/NC(=O)c2cc(C)oc2C)cc1OC	0	0	0	0	-	0	-
CC1=NOC(=O)/C1=C\c1ccc(-c2ccc(Cl)c(C(=O)O)c2)o1	0	0	84	-	-	0	0
CC(C)CC#Cc1ccc([C@H]2[C@@H](CO)N3C(=O)CN(C(=O)c4ccccn4)C[C@@H]23)cc1	0	-	-	-	-	0	-
Cc1noc(C)c1NC(=O)N[C@@H]1C=C[C@@H](CC(=O)N2CCCCC2)O[C@@H]1CO	0	0	-	-	0	0	-
O=C(O)C=C1C2CC3CC(C2)CC1C3	-	0	50	0	0	-	0
CN(C[C@H](Cc1ccccc1)N(CCN(CCc1ccccc1)N=O)N=O)N=O	0	0	-	0	0	0	-
CC1CN(Cc2c(O)ccc3c(=O)c(-c4ccccc4Cl)coc23)CC(C)O1 (stereo unspecified)	0	0	61	0	0	0	0
COCC(=O)N(C)C[C@@H]1Oc2cc(C#CC(C)(C)O)ccc2S(=O)(=O)N([C@@H](C)CO)C[C@@H]1C	0	0	-	-	0	0	-
O=c1c2ccc([N+](=O)[O-])cc2sn1-c1ccccc1	-	-	59	-	-	-	0
COc1ccc(NC(=O)N(C)C[C@@H]2Oc3c(NC(=O)CCCCCC(=O)Nc4ccccc4N)cccc3C(=O)N([C@H](C)CO)C[C@H]2C)cc1	0	-	-	-	-	0	-
CC1C/C(=C/c2cccn2C)C(=O)/C(=C/c2cccn2C)C1 (stereo unspecified)	-	0	0	0	0	-	-
CCS(=O)(=O)N1CC2(CN[C@@H](CO)c3c2c2ccc(OC)cc2n3C)C1	-	-	-	-	-	0	-
Cc1ccccc1Nc1nc(N)nc(CSc2nnc3sc4ccccc4n23)n1	-	0	66	0	0	-	0
C[C@H]1CN([C@@H](C)CO)C(=O)Cc2cc(NS(=O)(=O)c3ccc(F)cc3)ccc2O[C@@H]1CN(C)C	0	0	-	-	0	0	-
Cc1ccccc1N1CC(C(=O)Nc2ccc(S(=O)(=O)N3CCOCC3)cc2)CC1=O (stereo unspecified)	0	0	85	0	0	0	0
COc1cc2c(oc(=O)c3cc(C)cc(OC)c32)c2c(C3OC(C)C(O)C(C)(O)C3O)ccc(O)c12 (stereo unspecified)	0	56	86	-	-	0	0
COC(=O)c1ccc(Sc2ccc(C)cc2)c(N)c1	0	-	0	0	0	0	-
CS(=O)(=O)N(CC(=O)NCc1ccc2c(c1)OCO2)c1cccc(Cl)c1	0	0	106	0	0	0	0
C[N+](C)(C)CCC(=O)N1C/C(=C/c2ccccc2)C(=O)/C(=C\c2ccccc2)C1	0	0	50	-	-	0	0
O=C(Nc1cccc(Cl)c1)N[C@@H]1CC[C@@H](CCNC(=O)C2CCCCC2)O[C@@H]1CO	0	0	-	-	0	0	-
CO[C@H]1CN(C)C(=O)c2cc(NC(=O)NC(C)C)ccc2OC[C@H](C)N(C(=O)C2CCC2)C[C@@H]1C	-	0	-	-	0	0	-
SMILES	Casp6 inh	HIV Env fusion	NSD2 inh	ALR inh	PglD DTNB	CFTR F508del cor	AlphaScreen art
O=S(=O)(/N=C(/Nc1ccccc1F)c1ccccc1)c1ccccc1	-	-	0	0	0	-	-
C=CCn1c(NS(=O)(=O)c2ccccc2)c(S(=O)(=O)c2ccc(C)cc2)c2nc3ccccc3nc21	0	0	115	0	0	0	0
NC1=CC(=O)C(=O)c2ccccc21	41	?	100	-	0	0	0
CSc1ncccc1C(=O)OCC(=O)N1CC2(C)CC1CC(C)(C)C2 (stereo unspecified)	0	-	53	-	0	0	0
CCn1c(O)c(/C=N/n2cnnc2)sc1=S	-	0	67	98	0	-	0
CCCNC(=O)NC[C@H]1CC[C@@H]2[C@@H](CN2S(=O)(=O)c2ccccc2[N+](=O)[O-])O1	0	-	-	-	-	0	-
Cc1ccc(S(=O)(=O)N2CC[C@@H]3[C@H]2c2cc(C#Cc4ccc(F)cc4)ccc2N[C@@H]3CO)cc1	0	-	-	-	0	0	-
CCOc1ccc2nc3cc(N=Nc4ccc(N)nc4N)ccc3c(N)c2c1	-	-	59	-	-	-	0
Cc1ccc(S(=O)(=O)N2CCN(S(=O)(=O)N3CCC(C)CC3)CC2)c(C)c1	0	0	0	0	0	0	-

High-throughput results from PubChem BioAssay.
